From PubChem BioAssay
Pf growth 48h – Primary qHTS for delayed death inhibitors of the malarial parasite plastid, 48 hour incubation | P. falciparum luciferase growth in erythrocytes, 48 h | Potency, µM (top dose mostly 28.7 µM), usual class: inhibitors | actives 5.9% (n = 310,000) | AID 504832, 2011
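Luciferase-expressing P. falciparum in infected erythrocytes (2% hematocrit, 0.1% parasitemia final) in RPMI 1640/0.5% Albumax were exposed to compound for 48 hours at 37 C, 5% CO2; growth read as luminescence.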
CHX counter – Cycloheximide Counterscreen for Small Molecule Inhibitors of Shiga Toxin; actives 12% (n = 300,000); cell reporter, cycloheximide protein synthesis inhibition counterscreen; max response, %; AID 2314, 2010; in the data active means max response mostly above about 13%, no sharp cut-off; inactive means mostly below about 14%; further: read at 38.3 µM for the half of the compounds with a filed dose
NS1 inh – qHTS Assay for Inhibitors of Influenza NS1 Protein Function. Potency, µM (highest dose often 46.1 µM). actives 0.4% (n = 270,000). AID 2326, 2010; calls by dose curve; further: actives are rising curves; nearly all actives have a fitted effect of over 50% in size
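Recovery from NS1-induced slow growth read by OD600 in budding yeast switched to galactose assay medium (pH 6.0, -URA) at 1:100 dilution. Compound 23 nl per well; the matching strain lacking NS1 serves as control.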
Pf growth 96h – Primary qHTS for delayed death inhibitors of the malarial parasite plastid, 96 hour incubation. P. falciparum luciferase reporter growth, 96 h. Potency, µM (highest dose often 28.7 µM), hits mostly inhibitors. actives 6.9% (n = 320,000). AID 504834, 2011
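Delayed-death screen, second-generation endpoint: infected erythrocytes, 2% hematocrit, 0.05% parasitemia final; 96 hours at 37 C, 5% CO2; luciferase detection reagent; luminescence decrease equals reduced growth.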
Shiga inhibitor – A qHTS for Small Molecule Inhibitors of Shiga Toxin. Vero cells, Shiga toxin protein synthesis inhibition reporter. inhibition, % at 38.7 µM. actives 9.2% (n = 290,000). AID 2315, 2010; in the data active means inhibition mostly above about 28%, no sharp cut-off; inactive means mostly below about 43%
Numbers stand for hits; – = inactive; ? = inconclusive; · = no result shown; + = active, no number; [ ] = dose if it differs, or a comment. Hits are enriched below; roughly 21% of the tested compounds scored in any of these assays. Unless noted, the call rests on the fitted dose curve; in most records, active means well fitted inhibition curve with a large enough effect; inconclusive means small, poorly fitted or top-dose-only effect, or another doubt; inactive means no such curve, though single readings can be large or run the other way.

SMILES	Pf growth 48h	CHX counter	NS1 inh	Pf growth 96h	Shiga inhibitor
Cn1c(=O)c(NC2CCCCC2)c2c3c(cccc31)C(=O)c1ccccc1-2	13µM	–	–	–	–
COc1ccc(S(=O)(=O)N(C)C)cc1NC(=O)CSc1nncs1	–	–	–	–	–
COc1ccc(N2CC(C(=O)NCCc3ccc(OC)c(OC)c3)CC2=O)cc1 (stereo unspecified)	–	–	–	–	–
CC1CCc2sc(C(=O)NCC3CCCO3)cc2C1 (stereo unspecified)	–	·	·	–	·
O=S(=O)(CCSc1nc2ccccc2o1)c1nc2ccccc2s1	13µM	–	–	?	–
O=C(NC1=NCCS1)c1cc(-c2ccc(F)cc2)nc2ccccc12	–	17	–	–	–
CCOC(=O)C1CCCN(CCCc2ccccc2)C1 (stereo unspecified)	–	–	–	3.3µM	–
COC(=O)c1sc(NC(=O)CSc2nnc(Cn3nnc4ccccc43)n2C)nc1C	–	–	–	?	–
O=C(CCc1ccccc1)NCCC1=CCCCC1	–	39.9	–	?	99.0
C[C@@]12C(=O)N(Cc3ccccc3)CC(=O)N1[C@H](/C=C/c1ccccc1)[C@@H]1C(=O)N(c3ccccc3)C(=O)[C@@H]12	–	–	–	–	–
Cc1noc(C)c1COC(=O)c1cc(C)n(-c2ccccc2)c1C	–	51	–	–	38
O=C(Nc1ccc(Cl)cc1N1CCOCC1)C1CCCCC1	?	–	–	–	–
COc1ccc(CC(=O)NNS(=O)(=O)c2ccccc2[N+](=O)[O-])cc1	–	–	–	4.7µM	–
COc1ccc(C2=NN3C(C2)c2ccccc2OC32C(=O)N(C)c3ccccc32)cc1 (stereo unspecified)	?	61.9	–	–	109.4
CS(=O)(=O)Cc1ccc(C(=O)Nc2cccc(-c3nc4ccccc4[nH]3)c2)cc1	–	–	–	8.3µM	–
CCOC(=O)Cc1csc(NC(=S)NC(=O)c2ccc(C)cc2)n1	2.94µM	–	–	3.7µM	–
CCN(CC)c1ccc2cc(C(N)=O)c(=N)oc2c1	–	41	–	–	–
Cc1ccc(CN=C(N)Nc2nc(C)cc(C)n2)cc1	?	–	–	–	–
Cc1cccc(-c2cc3nc(-c4ccccc4)cc(=O)n3[nH]2)c1	–	21	–	–	–
COc1ccc(CCNC(=O)C(C)Sc2ccc(C)cc2)cc1OC (stereo unspecified)	–	–	–	–	–
CC(=O)Nc1ccc2nc(-c3cccs3)[nH]c2c1	–	27	–	–	68
Cc1cc(OCC(=O)c2ccc(Br)cc2)ccc1N1C(=O)CCC1=O	·	–	–	?	–
CCC(C)OC(=O)n1ccc(C(=O)Nc2nccs2)n1 (stereo unspecified)	–	32	–	–	68
O=C1N2CCSC2=NC1(NS(=O)(=O)c1ccccc1)C(F)(F)F (stereo unspecified)	–	–	–	1.04µM	–
N#C/C(=C/c1ccc(Br)o1)C(N)=S	?	–	?	12µM	–
SMILES	Pf growth 48h	CHX counter	NS1 inh	Pf growth 96h	Shiga inhibitor
CC/C(=N\NC(=O)C(N)=O)c1ccccc1O	–	–	–	–	–
C=CCNc1oc(-c2ccc(OCC)cc2)nc1C#N	?	15.3	–	–	63.0
Cn1c(C(=O)NCCC2=CCCCC2)cc2c(=O)n3ccccc3nc21	–	–	–	6.6µM	–
CCN(Cc1ccncc1)C(=O)c1cc(COc2ccc(C)c(C)c2)on1	?	–	–	–	–
COc1cc(OC)cc(C(=O)N2CCCc3ccccc32)c1	–	24.0	–	–	–
O=C1c2ccccc2NC(c2c(Cl)cccc2Cl)N1Cc1ccccc1 (stereo unspecified)	13µM	–	?	–	–
CC(=O)N1CCN(S(=O)(=O)c2ccc3c(c2)CC(=O)N3)CC1	–	·	·	–	·
CCOC(=O)C1=C(C)N=C2SC(C)C(=O)N2C1/C=C/c1ccccc1OC (stereo unspecified)	12µM	–	–	·	–
O=C(CCOc1ccccc1)Nc1ccc([N+](=O)[O-])cc1	–	–	·	–	36.6
COc1ccc(/C=C/c2ccc3cccc(O)c3n2)cc1Br	?	47.7	–	–	115.3
CC(=O)c1cccc(Nc2c3c(nc4ccccc24)CCC3)c1	?	–	–	–	–
CC(=O)c1nn(-c2ccccc2)cc1C(=O)c1ccc(Br)cc1	–	–	–	–	–
Cc1nc2c(C(=O)NCc3ccc4c(c3)OCO4)cnn2c(C)c1Cc1ccc(F)cc1Cl	?	–	?	13µM	–
CCc1ccc(CN2CCC(CO)(CC3CCCCO3)CC2)o1 (stereo unspecified)	–	–	–	–	–
COc1ccccc1CC(=O)NCC1CCCO1 (stereo unspecified)	–	–	–	–	–
CCOCCCN(C(=O)Cn1nnc(-c2ccc(C)o2)n1)C(C(=O)NC1CCCC1)c1ccco1 (stereo unspecified)	?	–	–	?	–
CCn1cc(/C=C/C(=O)Nc2ccc(C)cc2Br)cn1	–	28.7	–	–	+
COc1ccccc1-c1nnc(SCC(=O)NNC(=O)c2ccccc2F)n1C	–	·	·	–	·
O=C(CNC(=O)[C@@H]1Cc2ccccc2CN1)Nc1ccc2c(c1)OCO2	–	–	–	–	–
COC(=O)CN1C(=O)S/C(=C/c2ccc(N3CCCCC3)o2)C1=O	–	–	–	–	–
Cc1ccc(-[n+]2cc(=O)o[nH]2)cc1	·	·	–	·	·
Cc1cc(C(=O)CSc2nnnn2-c2ccc(O)cc2)c(C)n1Cc1ccc2c(c1)OCO2	?	–	–	–	–
CCc1ccccc1NC(=O)C1CCCN1C(=O)NCc1ccccc1 (stereo unspecified)	–	–	–	–	–
O=C(NCc1cn(-c2ccccc2)nc1-c1ccccc1)c1cccc([N+](=O)[O-])c1	?	13.5	–	–	–
CCOc1ccc(N2CC(=O)N/C2=N\c2nc(C)cc(C)n2)cc1	–	–	–	–[5.75 µM]	–
SMILES	Pf growth 48h	CHX counter	NS1 inh	Pf growth 96h	Shiga inhibitor
CCC(CC)c1nnc(NC(=O)c2ccc(S(=O)(=O)N3CCc4ccccc4C3)cc2)s1	–	–	–	–	–
Cc1cc(C)c(C(=O)CN2C(=O)NC3(CCC(C)CC3)C2=O)cc1C (stereo unspecified)	–	–	·	–	–
c1ccc(-c2c(-c3ccccc3)n(Cc3ccco3)c3ncnc(NCCCn4ccnc4)c23)cc1	·	–	–	2.1µM	–
COc1ccc(-n2ncc3c(N4CCCCC4)ncnc32)cc1	–	–	–	–	–
O=C(Nc1c(C(=O)NCc2ccco2)cnn1-c1ccccc1)c1ccc(F)cc1	–	–	–	–	–
CCCN1CCc2c(sc(NC(=O)c3ccc(S(=O)(=O)N4CCCC4)cc3)c2C(N)=O)C1	9.28µM	–	–	?	–
